The compounds below were run against Tyrosine-protein kinase CSK (Homo sapiens) (UniProt P41240). Settings: at 0.1 µM.
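Also: value given is the averaged percent inhibition of CSK kinase activity, from the GSK PKIS kinase inhibitor set screening panel.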

Chain of Tyrosine-protein kinase CSK (Homo sapiens) (P41240 2-450 limits assumed): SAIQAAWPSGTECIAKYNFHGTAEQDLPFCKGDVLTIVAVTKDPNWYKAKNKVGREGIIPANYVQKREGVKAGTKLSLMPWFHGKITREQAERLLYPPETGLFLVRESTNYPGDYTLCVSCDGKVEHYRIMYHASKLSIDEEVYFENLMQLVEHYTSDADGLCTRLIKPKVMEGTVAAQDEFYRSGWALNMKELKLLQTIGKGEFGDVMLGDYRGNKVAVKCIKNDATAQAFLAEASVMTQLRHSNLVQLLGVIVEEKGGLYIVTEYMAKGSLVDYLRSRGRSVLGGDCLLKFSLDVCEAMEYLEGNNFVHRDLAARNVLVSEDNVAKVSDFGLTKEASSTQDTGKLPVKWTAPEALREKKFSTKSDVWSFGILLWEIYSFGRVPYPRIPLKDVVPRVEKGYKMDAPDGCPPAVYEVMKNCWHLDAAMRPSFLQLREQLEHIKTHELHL

Row | Compound | inhibition [%]
1 | CN(C)c1ccc2c(c1)/C(=C/Nc1ccc(S(N)(=O)=O)cc1)C(=O)N2 | 2.3
2 | CN(c1ccc(NC(=O)Nc2c(Cl)cccc2Cl)cc1)c1ccnc(Nc2cccc(CS(C)(=O)=O)c2)n1 | 10.6
3 | Fc1ccc(-c2c(-c3ccncc3)nc3n2CCS3)cc1 | 3.65
4 | N#Cc1ccc(Oc2nccc(-c3c(-c4ccc(F)cc4)ncn3C3CCNCC3)n2)cc1 | 0.79
5 | CN1CCN(CCCNc2nc3ccc(Oc4ccc(NC(=O)Nc5cc(C(F)(F)F)ccc5F)cc4)cc3[nH]2)CC1 | -0.95
6 | COc1cc(Nc2ncc(-c3ccccc3)o2)cc(OC)c1OC | -1.07
7 | COc1cc2ncn(-c3cc(OCc4cccs4)c(C(N)=O)s3)c2cc1OC | 4.25
8 | COc1cc2ncn(-c3cc(OCc4ccccc4C(F)(F)F)c(C(C)=O)s3)c2cc1OC | 0.53
9 | CN(C)CCCNc1nccc(-c2c(-c3ccc(F)cc3)nn3cc(C(F)(F)F)ccc23)n1 | 2.44
10 | c1ccc(Oc2ccc(Nc3ncc(-c4ccccc4)o3)cc2)cc1 | 4.92
11 | Fc1ccc(-c2ncn(CCCN3CCOCC3)c2-c2ccncc2)cc1 | -2.06
12 | COc1ccc2cc(-c3c(-c4ccncc4)nc(-c4ccc([S+](C)[O-])cc4C)n3C)ccc2c1 (centres undefined) | -0.71
13 | CS(=O)(=O)CCNCc1cc(-c2cc3c(Nc4ccc(OCc5cccc(F)c5)c(Cl)c4)ncnc3s2)cs1 | 1.58
14 | O=C1Nc2ccc(I)cc2C1=Cc1cc(Br)c(O)c(Br)c1 | -2.19
15 | CCc1cccc(CC)c1/C=C/c1cncc(C(=O)NC)c1 | 1.29
16 | Fc1ccc(-c2ncn(C3CCNCC3)c2-c2ccnc(Oc3ccc(Oc4ccccc4)cc3)n2)cc1 | 0.47
17 | COc1ccc(C2=C(N3CCc4ccccc43)C(=O)NC2=O)cc1 | 7.99

Row | Compound | inhibition [%]
18 | O=C1Nc2ccccc2/C1=C/Nc1ccc(-n2cncn2)cc1 | 3.03
19 | O=C(Nc1n[nH]c2cc(-c3cc(F)ccc3F)ccc12)C1CC1 | 3.87
20 | CCN(CC)Cc1ccc(Nc2nccc(-c3cnn4ncccc34)n2)cc1 | 1.79
21 | CCc1ccc(Oc2nccc(-c3c(-c4ccc(F)cc4)ncn3C3CCNCC3)n2)cc1 | -0.21
22 | O=C(Nc1n[nH]c2nc(-c3ccco3)ccc12)C1CC1 | 0.84
23 | NC(=O)Cc1ccccc1Oc1nccc(-c2c(-c3ccc(F)cc3)ncn2C2CCNCC2)n1 | 0.51
24 | CCc1nccc2c1nc(-c1nonc1N)n2CC | 1.3
25 | NC(=O)c1cc(-c2ccncc2)cc(-c2ccccc2)c1N | 5.98
26 | COc1ccc(-c2ccc3c(NC(=O)C4CC4)n[nH]c3n2)cc1 | 0.42
27 | COC(=O)Nc1nc2ccc(Sc3ccc(NC(=O)Nc4cc(C(F)(F)F)ccc4F)cc3)cc2[nH]1 | 1.7
28 | Fc1ccc(-c2ncn(C3CCNCC3)c2-c2ccnc(Oc3ccc(F)c(F)c3)n2)cc1 | 2.54
29 | O=C(Nc1n[nH]c2nc(-c3ccc(O)cc3)c(Br)cc12)C1CC1 | 8.35
30 | Cc1ccc(NC(=O)c2ccoc2)cc1-c1ccc(C(=O)NCC2CC2)cc1 | 1.61
31 | COc1cc(N2CCN(C(C)C)CC2)ccc1Nc1nc(Nc2ccc(F)cc2C(=O)NC[C@@H](O)CO)c2cc[nH]c2n1 | 5.74
32 | CCS(=O)(=O)c1ccc(OC)c(Nc2ncc(-c3cccc(-c4ccccc4F)c3)o2)c1 | 0.57
33 | NS(=O)(=O)c1ccc(N/N=C2\C(=O)Nc3ccc(-c4cnco4)cc32)cc1 | 2.16
34 | C[C@@H](Oc1cc(-n2cnc3ccc(OC4CCN(C)CC4)cc32)sc1C(N)=O)c1ccccc1Cl | 2.4

From ChEMBL document CHEMBL1961873, “Compounds: GSK PKIS; Assays: Nanosyn kinase panel” (2012)
